Results filed as inconclusive are left out. Active and inactive are the calls of the source. The call rests on the fitted dose curve; in most records, active means well fitted activation curve with a large enough effect in the signal ratio in the repeat runs (not every such curve was filed as active); inconclusive means weak or mixed curves, or effect the other way; inactive means no such curve, though single readings can be large or run the other way; the % refers to the signal ratio.
Assay: qHTS assay for small molecule agonists of the antioxidant response element (ARE) signaling pathway (AID 743202)
Settings: HepG2 ARE-bla reporter, beta-lactamase FRET, 16 h; series mostly up to 73.3 µM; activation: at the top concentration
Source text: U.S. Tox21 Program National Center for Advancing Translational Sciences [NCATS] NIH Chemical Genomics Center [NCGC] U.S. Environmental Protection Agency [EPA] National Institutes of Environmental Health Sciences [NIEHS] National Toxicology Program [NTP] U.S. Food and Drug Administration [FDA] Tox21 Assay Overview: Oxidative stress has been implicated in the pathogenesis of a variety of diseases ranging from cancer to neurodegeneration. The antioxidant response element (ARE) signaling pathway plays an important role in the amelioration of oxidative stress. The CellSensor ARE-bla HepG2 cell line (Invitrogen) can be used for analyzing the Nrf2/antioxidant response signaling pathway. Nrf2 (NF-E2-related factor 2) and Nrf1 are transcription factors that bind to AREs and activate these genes. The CellSensor ARE-bla Hep G2 cell line contains a beta-lactamase reporter gene under control of the Antioxidant Response Element (ARE) stably integrated into HepG2 cells. The activation of the report gene under culture conditions can be detected by fluorescence intensity. This cell line has been used to screen the Tox21 10K compound library to identify agonists that induce oxidative stress.
Tox21 Assay Protocol Summary: The ARE-bla cells were dispensed at 2,000 cells/5 ul/well in 1536-well black wall/clear bottom plates using a Multidrop dispenser. After the assay plates were incubated at a 37 C/5% CO2 incubator for 5 hours, 23 nL of compounds dissolved in DMSO, positive controls or DMSO only was transferred to the assay plate by a pin tool. The plates were incubated at 37 C for 16 hours. After 1 uL of LiveBLAzer B/G FRET substrate was added using a Flying Reagent Dispenser, the plates were incubated at room temperature for 2 hours, and fluorescence intensity was measured by an Envision plate reader.
On the % scale 0 is the no-effect control and ±100 the full control effect; potency means the concentration at half of the fitted maximal effect.

| Structure (SMILES) | activation | Potency |
| --- | --- | --- |
| CC(=O)Nc1ccc(C)c(Cl)c1 | -5.32% (inactive) |  |
| OCCN(CCO)c1ccccc1 | -0.0661% (inactive) |  |
| CC(=O)OC(C)OC(C)=O | -1.75% [at 94.8 µM] (inactive) |  |
| COc1nc(C)nc(NC(=O)NS(=O)(=O)c2ccccc2OCCCl)n1 | -0.25% (inactive) |  |
| O=C1CCCc2ccccc21 | -11.3% [at 94.8 µM] (inactive) |  |
| CCCOCCC | -0.211% (inactive) |  |
| C[C@@H]1CN(c2c(F)c(N)c3c(=O)c(C(=O)O)cn(C4CC4)c3c2F)C[C@H](C)N1 | -6.69% [at 34.3 µM] (inactive) |  |
| CCC1(C)NC(=O)NC1=O (stereo not given) | -3.98% (inactive) |  |
| CC(C)Nc1nc(N)nc(Cl)n1 | 7.33% (inactive) |  |
| CCCCNc1cc(C(=O)O)cc(S(N)(=O)=O)c1Oc1ccccc1 | -2.43% (inactive) |  |
| CCC/C=C/CO | 2.01% (inactive) |  |
| CN1CCN(N)CC1 | -5.04% (inactive) |  |
| CCc1cc2cc(OC)c(OC)cc2c(Cc2ccccc2)n1 | -4% (inactive) |  |
| CN(CC1(C)CCCO1)S(=O)(=O)c1ccc(Cl)c(S(N)(=O)=O)c1 (stereo not given) | 0.458% (inactive) |  |
| COc1ccc(Nc2ccc(OC)cc2)cc1 | 10.8% [at 94.8 µM] (inactive) |  |
| CCCCCCC | 3.46% [at 94.8 µM] (inactive) |  |
| COC(=O)/C=C(/C)N | -12.3% (inactive) |  |
| O=C1CCCCC1C1CCCCC1 (stereo not given) | -15.8% (inactive) |  |
| CC(=O)Oc1cc(C(C)C)c(OCCN(C)C)cc1C | -0.747% (inactive) |  |
| CC(C)C(=O)OC/C=C/c1ccccc1 | 13.1% (inactive) |  |

| Structure (SMILES) | activation | Potency |
| --- | --- | --- |
| CCCCCCCOC(=O)CCC | 1.44% (inactive) |  |
| O=[N+]([O-])c1nccn1CO[C@@H](CO)[C@H](O)CO | -0.0548% (inactive) |  |
| CCNCCO | 0.405% (inactive) |  |
| C[C@]12C(=O)OC(=O)[C@H]1[C@H]1C=C[C@@H]2C1 | -9.08% [at 94.8 µM] (inactive) |  |
| NC(=O)Cc1cccc(C(=O)c2ccccc2)c1N | 1.02% (inactive) |  |
| CC1=C(O)C(=O)OC1C (stereo not given) | -12.9% (inactive) |  |
| CCN(CC)CCNC(=O)COc1ccc(Cl)cc1 | -6.67% (inactive) |  |
| O=Cc1ccc(O)c(O)c1O |  | 23.7 µM (active) |
| CCOc1ccc(NS(=O)(=O)c2ccc(N)cc2)nn1 | -6.96% (inactive) |  |
| CC(C)C(=O)OCC(C)(C)C(O)C(C)C (stereo not given) | -4.05% [at 94.8 µM] (inactive) |  |
| O=C(CCCl)NCc1ccccc1 | -4.74% (inactive) |  |
| CO[C@@]1(NC(=O)CSCC#N)C(=O)N2C(C(=O)O)=C(CSc3nnnn3C)CS[C@@H]21 | 13.4% (inactive) |  |
| CCC(=O)Nc1ccc(O)cc1 | -5.55% (inactive) |  |
| Cc1c(-c2ccccc2)oc2c(C(=O)OCCN3CCCCC3)cccc2c1=O | -10.1% (inactive) |  |
| CN1CCN(c2c(F)cc3c(=O)c(C(=O)O)cn(CCF)c3c2F)CC1 | -0.318% (inactive) |  |
| CC(=O)N[C@@H](CC(C)C)C(=O)O | -0.0987% (inactive) |  |
| COc1cc2c(cc1N)oc1ccccc12 | 17.1% [at 94.8 µM] (inactive) |  |
| C1CSCCS1 | -11.2% (inactive) |  |
| C=C(C)C(=O)OCCOP(=O)(O)O | 13.9% [at 94.8 µM] (inactive) |  |
| N#Cc1ccc(C(c2ccc(C#N)cc2)n2cncn2)cc1 | -17.7% (inactive) |  |
